A short description of test [1]: circadian clock period modulators, cell-based, LOPAC library, luminescence reporter (AID 2774).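 Also: values are relative to mean of DMSO wells on each plate.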 The note with it: circadian reporter cells, at 7 µM, actives lie on both sides.
For test [2], the system named is Hepatitis C virus NS3 helicase. In words: HCV NS3 helicase inhibitors, primary screen, biochemical, fluorescence polarization, LOPAC1280 library (AID 687035; in the data active = inhibition above about 37%). The conditions noted are these: Purified HCV NS3 helicase, Cy5-dT15 ssDNA binding fluorescence polarization; stronger effect = higher value; concentration not given here.
The nature of test [3]: Cy5 fluorescence quenching or enhancement artefacts, artefact control for HCV NS3 helicase inhibitor project, biochemical, LOPAC1280 (AID 687037). The conditions noted are these: Cy5-DNA-NS3h complex fluorescence interference counterscreen.
Test [4] is described as follows: sensitizers of A549 cells to miR-34 induction, primary screen, imaging, A549 dox-inducible miR-34, nuclei and caspase counts (AID 1347080;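 active = compounds whose cell count with miR-34 switched on is under 0.7 times the count with it off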). The note with it: A549 miR-34 inducible, Hoechst nuclei count, 48 h.
Test [5] in a line: phospholipid biosynthesis inhibitors in animal cells, primary screen, cell-based, LOPAC library, screen 4 (AID 1347384). The conditions noted are these: phospholipid biosynthesis inhibition screen, at 10 µM.
Test [6] can be described thus: viability rescue of complex I mutant cybrids, primary screen, cell-based, galactose medium, ATP luminescence (AID 1645843;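 active = z-score of at least 1.8 in each of two replicates, scored against plate mean and spread of sample wells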;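 also: positive z means more ATP and so rescue of galactose-driven cybrid death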). The note with it: complex I mutant cybrid cells, 72 h, stronger effect = higher value.
Test [7] is described as follows: liver-stage malaria parasite growth inhibition, primary screen, cell-based, HepG2, luciferase luminescence, HepG2 viability (AID 624349; in the data active = parasite load remaining mostly below about 12%, no sharp cut-off; inactive = mostly above about 10%;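 also: 100% = mean of DMSO negative control wells on the same plate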). The note with it: P. berghei liver stage in HepG2, luciferase luminescence, concentration not given here; parasite load remaining: stronger effect = lower value; viability: measured here: HepG2 viability without parasites.
[8] abbreviates: stronger effect = lower value, cell number ratio, induced over uninduced.
Setting [9] is: measured here: relative caspase fold change +Dox/-Dox.
Where [10] appears, read: measured here: total cells with miR-34 induction, stronger effect = lower value.
Where [11] appears, read: measured here: total cells without miR-34 induction.

The source made the active and inactive calls. Unless noted, no rule for the calls is given here.

Results on 8 molecules are retold here after PubChem BioAssay.

Turning to `CCCC(=O)NCCc1c2n(c3ccc(OC)cc13)CCCc1ccccc1-2`, the period change in test [1] was 0.06 h (inactive). Besides, in test [2], the inhibition is 0% (inactive). For the same molecule, the fluorescence ratio (interference) in test [3] was 1 (inactive). For the same molecule, the fold change was 1.08 (inactive) in test [4] (setting [8]) and 0.293 in test [4] (setting [9]). Further, the cell count in test [4] (setting [10]) stood at 8600; in test [4] (setting [11]), 7960. In addition, the molecule was classed as inactive in test [5]. Moreover, the z-score in test [6] was -0.27 (inactive).

`N[C@@H](Cc1ccc(F)cc1)C(=O)O`: in test [1], the period change was -0.05 h (inactive). Moreover, the inhibition in test [2] was -1% (inactive). Also, the fluorescence ratio (interference) in test [3] was 1 (inactive). For the same molecule, the fold change was 1.04 (inactive) in test [4] (setting [8]) and 0.805 in test [4] (setting [9]). For the same molecule, the results for the cell count in test [4] (setting [10]) and in test [4] (setting [11]) were 9710 and 9330, respectively. Besides, the outcome in test [5] was inactive. Further, the z-score in test [6] was 0.26 (inactive).

On to `COc1ccc2c(c1)c(CC(=O)O)c(C)n2Cc1ccc(Cl)cc1`, for which the period change in test [1] was 0 h (inactive). Moreover, the inhibition in test [2] is 0% (inactive). Also, the fluorescence ratio (interference) in test [3] was 1 (inactive). The fold change in test [4] (setting [8]) is 0.957 (inactive); in test [4] (setting [9]) it was 1.52. Moreover, the cell count in test [4] (setting [10]) worked out at 8600; in test [4] (setting [11]), 8990. Besides, the call in test [5] was inactive. Moreover, the z-score in test [6] is 2.23 (active).

In the case of `O=[N+]([O-])c1ccc(CNc2nc(NCc3cccc(C(F)(F)F)c3)nc3nc[nH]c23)cc1`, the parasite load remaining in test [7] was 41.7% (inactive). Moreover, the viability in test [7] turned out to be 142%. For the same molecule, the fold change in test [4] (setting [8]) is 1.02 (inactive); in test [4] (setting [9]) it was 2.13. Further, the cell count was 7880 in test [4] (setting [10]) and 7740 in test [4] (setting [11]). Besides, the result in test [5] was inactive. In addition, the z-score in test [6] is -0.05 (inactive).

Take `C[C@H]1CC2C3CCC4=CC(=O)C=C[C@]4(C)[C@@]3(Cl)[C@@H](O)C[C@]2(C)[C@@]1(O)C(=O)CO` (stereo partly specified): in test [1], the period change was -0.07 h (inactive). In addition, in test [2], the inhibition is -3% (inactive). Further, the fluorescence ratio (interference) in test [3] is 1 (inactive). Moreover, the fold change was 0.918 (inactive) in test [4] (setting [8]) and 1.96 in test [4] (setting [9]). Also, the cell count in test [4] (setting [10]) was determined as 7200; in test [4] (setting [11]), 7840. In addition, the call in test [5] was inactive. The z-score in test [6] was 1.25 (inactive).

Consider `COc1ccccc1CNCCCCCCNCCCCCCCCNCCCCCCNCc1ccccc1OC`, for which, in test [1], the period change is 0.295 h (inactive). Further, in test [2], the inhibition is 11% (inactive). The fluorescence ratio (interference) in test [3] was 1 (inactive). In addition, the fold change in test [4] (setting [8]) is 1.1 (inactive); in test [4] (setting [9]) it was 0.839. The results for the cell count in test [4] (setting [10]) and in test [4] (setting [11]) were 8650 and 7890, respectively. Moreover, the molecule was called inactive in test [5]. In addition, the z-score in test [6] is -1.19 (inactive).

`Nc1ncnc2c1nc(Sc1ccc(Cl)cc1)n2C1OC2COP(=O)(O)O[C@@H]2[C@@H]1O` (stereo partly specified): the period change in test [1] is -0.015 h (inactive). For the same molecule, the inhibition in test [2] was -8% (inactive). Further, the fluorescence ratio (interference) in test [3] was 0.9 (inactive). Besides, the fold change in test [4] (setting [8]) was 1.01 (inactive); in test [4] (setting [9]) it was 1.25. Besides, the cell count in test [4] (setting [10]) and in test [4] (setting [11]) was 10500 each time. For the same molecule, the call in test [5] was inactive. Also, the z-score in test [6] is 1.15 (inactive).

For the molecule `CNC(=O)[C@H]1O[C@@H](n2cnc3c(NCc4ccc(N)cc4)ncnc32)C(O)[C@H]1O` (stereo partly specified), the period change in test [1] is -0.095 h (inactive). Moreover, in test [2], the inhibition was -2% (inactive). In addition, the fluorescence ratio (interference) in test [3] was 1 (inactive). Also, the fold change in test [4] (setting [8]) was 1 (inactive); in test [4] (setting [9]) it was 1.7. The cell count in test [4] (setting [10]) was 9670; in test [4] (setting [11]), 9680. The outcome in test [5] was inactive. Also, the z-score in test [6] is 0.09 (inactive).
